Most compounds without a hit are left out; they make up all but 13% or so of the library.
HCMV antiviral: inhibitors of human cytomegalovirus; hit rate 4.5% among 410,000; HFF cells, HCMV-luciferase reporter, 72 h; stronger effect = lower value; activity change, negative = inhibition, % at 57.5 µM; in the data active means activity change below about -60%; inconclusive means no clear call, values can overlap the other calls; inactive means above about -39%
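After 16 h attachment at 37C, HFF cells received test compound and HCMV-luciferase (1 PFU/cell); reporter luminescence read 72 h later, data normalized against buffer-only and known inhibitor Salinomycin.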
Pf growth 48h: inhibits P. falciparum growth in the first generation, 48 h. P. falciparum luciferase growth in erythrocytes, 48 h. Potency, µM (series often up to 28.7 µM), hits mostly inhibitors. hit rate 5.9% among 310,000
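Read-out is firefly luciferase luminescence from an integrated reporter in P. falciparum, so falling signal marks reduced parasite growth. Infected erythrocytes were at 2% hematocrit and 0.1% parasitemia (final) in Albumax-supplemented RPMI 1640.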
Pf growth 96h: P. falciparum growth inhibition at 96 hour, primary screen for plastid delayed-death inhibitors; P. falciparum luciferase reporter growth, 96 h; Potency, µM (doses to about 28.7 µM), actives largely listed as inhibitors; hit rate 6.9% among 320,000
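Readout is luminescence from an integrated firefly luciferase in P. falciparum. Red cells, 2% hematocrit and 0.05% parasitemia final, were cultured with compound through two parasite generations (96 hours) at 37 C, 5% CO2.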
HCV inhibitor: blocks hepatitis C virus; Huh7.5.1 HCVcc-Cre infection, luciferase reporter, 44 h; Potency, µM (titrated, usually from 41.8 µM), usual class: inhibitors; hit rate 3.4% among 340,000
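HCVcc-Cre virus at an moi near 0.5 was added right after compound to cells cultured 4 h from seeding (1,000 cells/well). Luciferase activity was determined 44 h later, 15 min after substrate addition at RT.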
Numbers stand for hits; n = inactive; u = inconclusive; x = no result given; [ ] = remark or other dose. Unless noted, the call rests on the fitted dose curve; in most records, active means well fitted inhibition curve with a large enough effect; inconclusive means small, poorly fitted or top-dose-only effect, or another doubt; inactive means no such curve, though single readings can be large or run the other way.

SMILES	HCMV antiviral	Pf growth 48h	Pf growth 96h	HCV inhibitor
COc1ccc(-c2cn3cccnc3n2)cc1NC(=O)c1c(F)cccc1F	n	x	x	x
COc1ccc(C(O)c2ncc(-c3ccccc3OC)[nH]2)cc1 (centres undefined)	n	x	x	x
CN(C(=O)c1cccc(Nc2ccc(-c3ccc4c(c3)OCCO4)nn2)c1)C1CCCCC1	-93	u	n	u
O=[N+]([O-])c1cccc(C([O-])=C(C(=S)Nc2cccc3ccccc23)[n+]2ccccc2)c1	n	x	x	u
S=C(NCCN1CCOCC1)N/N=C/c1cccs1	n	3.3µM	2.3µM	n
CCc1ccc(/C=C2\SC(=S)N(CCCC(=O)N3CCN(C)CC3)C2=O)cc1	-100.5	x	x	x
COc1ccccc1CNCc1cc(OC)c(OC)cc1OC	n	n	x	n
Cc1ccccc1C(=O)NCC(=O)OC(C)C(=O)NC(C)CCc1ccccc1 (centres undefined)	n	u	12µM	n
CSC1=NC(NCCCO)c2c(sc3c2CC(C)(C)OC3)N1 (centres undefined)	n	u	9.3µM	n
Fc1ccc(/C=N/N2CCN(Cc3ccccc3)CC2)cc1	n	n	9.3µM	n
Cc1ccc(-c2cc(C(=O)N3CCCc4ccccc43)c3ccccc3n2)cc1	n	8.3µM	x	n
COc1ccc(OCC2c3cc(OC)c(OC)cc3CCN2C(=O)c2ccc(F)cc2)cc1 (centres undefined)	n	x	x	x
CCc1ccc(N(CC(=O)NC2CCCCC2)S(=O)(=O)c2c(C)noc2C)cc1	n	x	1.9µM	n
Cc1nc(N/N=C/c2ccc(Br)cc2)cc(N2CCOCC2)n1	n	u	u	u
COC(=O)c1ccc(NC(=S)N2CCN(Cc3ccccc3Cl)CC2)cc1	n	n	n	n
Cc1cc(/C=C2/C(=O)NN(c3ccccc3)C2=O)c(C)n1-c1ccc(O)cc1	-86.1	n	n	u
Cc1occc1C(=O)Nc1nnc(C(F)(F)F)s1	n	n	x	n
Cc1cc(C)cc(OCC(=O)NNC(=S)NC(=O)C2CC2)c1	-80.3	n	u	n
COC(=O)c1c(N)n(-c2ccc(OC)c(OC)c2)c2nc3ccccc3nc12	n	x	x	x
CN(CCc1ccccc1)C(C(=O)c1ccc2c(c1)OCO2)c1nnnn1-c1ccccc1NC(=O)OC(C)(C)C (centres undefined)	n	x	x	x
COc1cccc(/C=N/NC(=O)c2[nH]c(C)c(C(=O)N/N=C/c3cccc(OC)c3O)c2C)c1O	n	9.28µM	x	u
Cc1ccc(-c2csc3nc(-c4ccncc4)[nH]c(=O)c23)cc1	n	n	n	5.6µM
COc1cc2c(cc1OC)C(COc1ccccc1OC)N(C(=O)CC(C)C)CC2 (centres undefined)	n	x	x	x
Cc1ccccc1C(=O)Nc1ccnn1C1CCN(CCCc2ccccc2)CC1	x	u	15µM	x
N#CC1CC(c2ccccc2)=NN1c1ccccc1[N+](=O)[O-] (centres undefined)	-64	n	n	u
SMILES	HCMV antiviral	Pf growth 48h	Pf growth 96h	HCV inhibitor
COc1cc(Cl)c(C)cc1NC(=O)c1sc2nc3n(c(=O)c2c1C)CCCCC3	n	x	x	x
CC1Oc2ccccc2N(Cc2ccccc2Cl)C1=O (centres undefined)	n	u	11.7µM	n
CCCCC/C(C=O)=C/c1ccccc1	x	n	n	x
CC(OC(=O)c1ccc(Cl)c(S(N)(=O)=O)c1)C(=O)NCC1CCCCC1 (centres undefined)	-87	n	n	u
CCOC(=O)c1[nH]c2ccc(OC)cc2c1NC(=O)CN1CCc2ccccc2C1	u	u	12µM	u
CN1CCN(S(=O)(=O)c2cnccc2N2CCN(c3cccc(Cl)c3)CC2)CC1	u	2.62µM	2.62µM	u
Cn1nnnc1Sc1ncnc2scc(-c3ccccc3)c12	-67	12µM	n	n
CC1CCN(c2ccc(C(=O)Nc3ccc4c(c3)OCO4)cc2[N+](=O)[O-])CC1	-61	u	u	4.5µM
COc1ccc(-c2noc(N3CCC(C(=O)Nc4ccccc4OC)CC3)n2)cc1	u	u	n	u
O=C(Nc1ccc(Cl)c(Cl)c1)N(Cc1c[nH]c2ccccc12)C1CCCCC1	n	x	x	x
COc1cc(-c2nc(Cn3nnc(C(=O)Nc4cc(C)cc(C)c4)c3C)c(C)o2)cc(OC)c1OC	n	x	x	x
NS(=O)(=O)c1cc(C(=O)NCC2CCCCC2)ccc1Cl	n	u	u	n
CCN(CC)S(=O)(=O)c1ccc2c(c1)N(CC(=O)Nc1ccc(Cl)cc1)C(=O)C1CCCN21 (centres undefined)	n	x	x	x
C=CCn1c2ccccc2c2nnc(SCC(=O)Nc3c(C)n(C)n(-c4ccccc4)c3=O)nc21	n	u	n	u
CN(C(=O)c1cccc(NC(=O)Cc2ccc(NC(=O)C3CCCN(C(=O)CCc4ccccc4)C3)cc2)c1)C1CC1 (centres undefined)	n	x	x	n[8.37 µM]
CCN(CC)CCN(C)C(c1cc2ccccc2o1)c1nnnn1C(C)(C)C (centres undefined)	n	x	x	x
CCOC(=O)c1c(-c2ccc(OC)cc2)oc2ccc(OCC(N)=O)cc12	n	n	n	2.2µM
O=C1Nc2cnc(Cl)nc2Nc2ccccc21	n	x	x	x
CCC(=NCc1cc(OC)cc(OC)c1)c1c(O)n(C2CCCCC2)c(=O)[nH]c1=O	n	u	0.83µM	u
Cc1c(C(=O)NCc2cccnc2)oc2ccc(S(=O)(=O)N3CCCC(C)C3)cc12 (centres undefined)	n	u	5.86µM	n
COc1cccc(NC(=O)Cn2c(=O)n(-c3ccccc3)c(=O)c3ccc(C(=O)NCc4ccc5c(c4)OCO5)cc32)c1	n	x	x	x
CCCc1nc2ccc(C)cn2c1Cc1ccsc1	n	x	x	x
O=C(C1CCN(c2nc3ccc(Br)cc3s2)CC1)N1CCC2(CC1)OCCO2	n	n	4.7µM	3.2µM
CCc1ccc(NC(=O)C2CCN(S(=O)(=O)c3c(C)noc3C)CC2)cc1	u	n	5.86µM	n
COc1ccc(C2N(C(C)=O)CCN2S(=O)(=O)c2ccc(C)cc2)cc1 (centres undefined)	n	n	n	x
SMILES	HCMV antiviral	Pf growth 48h	Pf growth 96h	HCV inhibitor
CCCCOc1cccc(C(=O)Nc2ccc(NC(=O)c3ccco3)cc2)c1	-77.7	n	n	n
CCOC(=O)c1ccc(NC(=O)c2nsc3ccccc23)cc1	-78	x	x	x
Cc1nn(-c2nc(-c3ccc(F)cc3)cc(C(F)(F)F)n2)c(C)c1Br	n	x	x	x
CC(C)(C)c1ccc(-c2noc(CCC(=O)NCC3CCCO3)n2)cc1 (centres undefined)	-72.3	x	n	u
CCn1cc(C(=O)O)c(=O)c2cc(F)c(N3CCN(S(=O)(=O)c4ccc(NC(C)=O)cc4)CC3)cc21	n	6.6µM	u	n
CC(C)Oc1ccc(C(=O)Nc2c(C(=O)Nc3cccc(F)c3)oc3ccccc23)cc1	n	x	x	x
CN(Cc1ccccc1)C(=O)C1CCC(CNS(=O)(=O)c2cccc3cccnc23)CC1 (centres undefined)	-62	u	u	u
O=c1[nH]c(C2CCCN(S(=O)(=O)c3ccccc3F)C2)nc2c1nnn2Cc1ccccc1Cl (centres undefined)	n	u	12µM	n
CCN(CC)S(=O)(=O)c1ccc(C(=O)NC2CC(=O)N(c3ccc4c(c3)OCCO4)C2)cc1 (centres undefined)	n	x	x	x

Compound activity: PubChem, National Center for Advancing Translational Sciences (NCATS)
